PubChem BioAssay AID493094 (Broad Institute, 2011)
Values without a mark were called inactive. The source made the active and inactive calls.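 How the source made its calls: active means falling FRET signal with an AC50 fitted within ten times the highest valid concentration tested for that sample (actives reach about 61 µM in these data); inactive means the rest, including compounds that raise the signal.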

test: YIC FRET probe signal interference, dose response, counter-screen for RanGTP-importin-beta inhibitor project, biochemical, dry powder samples (AID 493094); conditions: cell-free YIC FRET probe, YFP/CFP ratio; series mostly up to 100 µM; activity change, negative = inhibition: at the top concentration

Row | Compound | activity change, negative = inhibition | AC50
1 | CC1(C)CCC(c2ccc(Cl)cc2)=C(CN2CCN(c3ccc(C(=O)NS(=O)(=O)c4ccc(N[C@H](CCN5CCOCC5)CSc5ccccc5)c(S(=O)(=O)C(F)(F)F)c4)cc3)CC2)C1 | -3.98% | 
2 | C[C@H](Nc1nc(N2CCCC2)nc2ccccc12)c1ccccc1 | -2.49% | 
3 | CCCN(CCC)c1nc(NCc2ccccc2)nc2ccccc12 | -6.33% | 
4 | c1ccc2c(N3CCCC3)nc(N3CCCC3)nc2c1 | -8.4% | 
5 | COCCNC(=O)/C(C#N)=C/c1cn(CC(=O)NCc2ccco2)c2ccccc12 |  | 61.3 µM (active)
6 | CC(Nc1nc(N2CCCC2)nc2ccccc12)c1ccccc1 (stereo unspecified) | -5.12% | 
7 | C[C@@H](Nc1nc(Cl)nc2ccccc12)c1ccccc1 | -3.98% | 
8 | Cc1ccc(S(=O)(=O)c2cc3c(=O)n4cccc(C)c4nc3n(C3CCCCC3)c2=N)cc1 |  | 26 µM (active)
9 | CCCN(CCC)c1nc(N2CCCC2)c2cc(OC)c(OC)cc2n1 | -7.73% [at 26 µM] | 
10 | CCCN(CCC)c1nc(N2CCNCC2)c2ccccc2n1 | -12.9% | 
11 | CC1(C)CC(=O)c2c(C(F)(F)F)nn(-c3ccc(C(N)=O)c(NC4CCC(O)CC4)c3)c2C1 (stereo unspecified) | -5.26% | 
12 | CCN(CC)c1nc(N2CCCC2)nc2ccccc12 | -6.96% | 
13 | CC1(C)CC(=O)c2c(C(F)(F)F)nn(-c3ccc(C(N)=O)c(OC4CCC(N)CC4)c3)c2C1 (stereo unspecified) | -11.5% | 
14 | c1ccc(CNc2nc(N3CCCC3)nc3ccccc23)cc1 | 6.88% | 
15 | CCCN(CCC)c1nc(N2CCCC2)nc2ccccc12 |  | inactive
16 | O=C(O)Cn1cc(/C=C2\SC(=O)N(CC(=O)N3CCCCCC3)C2=O)c2ccccc21 |  | 55.3 µM (active)
